According to PubChem BioAssay (NCATS):
Records with an inconclusive call do not appear. Unless noted, calls come from the whole dose curve; as a rule, active = well fitted curve in either direction with a large enough effect (not every such curve was filed as active); inconclusive = small, poorly fitted or top-dose-only effect, or another doubt; inactive = flat fitted curve, though single readings scatter.

Legend:
[1] = AP1 Signaling Pathway (AID 357); settings: ME-180 AP-1-bla reporter, EGF-induced, beta-lactamase ratio, 5 h; at 17.2 µM (top of the series) unless noted;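 note: ME-180 reporter cells stimulated with EGF at its EC50 level; % is set by controls: 0 for no effect and ±100 for the full control effect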
How it was run: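 AP-1-bla ME-180 cells, Opti-MEM + 0.5% dialyzed FBS, plated overnight 37 °C. Cpd titration + EC50 EGF, 5 h 37 °C. CCF4 2.5 h RT; ex 405, em 460/530 ratio → %activity, AC50.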

[2] = NFAT Signaling Pathway (AID 444); settings: Jurkat NFAT-bla M1, carbachol, beta-lactamase ratio, 5 h; at 17.2 µM (top of the series) unless noted;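 note: carbachol stimulus at about its EC50 of 1 µM final; % is set by controls: 0 for no effect and ±100 for the full control effect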
How it was run: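 Jurkat cells carrying an NFAT-driven β-lactamase reporter and co-transfected muscarinic M1 receptor were treated with compound plus carbachol (1 uM final, an EC50 level) for 5 h at 37 °C. CCF4 loading followed for 1 h at RT; 460/530 nm ratio gave %activity.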

[3] = Stat Signaling Pathway (AID 446); settings: ME-180 SIE beta-lactamase reporter, IL-6 stimulated, 5 h; at 17.2 µM (top of the series) unless noted;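 note: ME-180 cervical cancer cells given 40 pM IL-6 alongside compound; SIE-controlled beta-lactamase reporter measured as 460/530 nm FRET emission ratio; % is set by controls: 0 for no effect and ±100 for the full control effect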
How it was run: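 Screening format detects activators and inhibitors alike: ME-180 SIE-bla cells stimulated at 40 pM IL-6 for 5 hrs with compound, then dual-emission beta-lactamase read at 405 nm excitation.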

[4] = molecular target: Glucocorticoid receptor (Homo sapiens) (UniProt P04150); assay: GR-GFP Redistribution (AID 450;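 active = compounds whose dose series gives a full or clear partial fitted curve of increased nuclear translocation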; note: potency is the fitted concentration of half-maximal effect)
Sequence of Glucocorticoid receptor (Homo sapiens) (P04150 whole entry, looked up): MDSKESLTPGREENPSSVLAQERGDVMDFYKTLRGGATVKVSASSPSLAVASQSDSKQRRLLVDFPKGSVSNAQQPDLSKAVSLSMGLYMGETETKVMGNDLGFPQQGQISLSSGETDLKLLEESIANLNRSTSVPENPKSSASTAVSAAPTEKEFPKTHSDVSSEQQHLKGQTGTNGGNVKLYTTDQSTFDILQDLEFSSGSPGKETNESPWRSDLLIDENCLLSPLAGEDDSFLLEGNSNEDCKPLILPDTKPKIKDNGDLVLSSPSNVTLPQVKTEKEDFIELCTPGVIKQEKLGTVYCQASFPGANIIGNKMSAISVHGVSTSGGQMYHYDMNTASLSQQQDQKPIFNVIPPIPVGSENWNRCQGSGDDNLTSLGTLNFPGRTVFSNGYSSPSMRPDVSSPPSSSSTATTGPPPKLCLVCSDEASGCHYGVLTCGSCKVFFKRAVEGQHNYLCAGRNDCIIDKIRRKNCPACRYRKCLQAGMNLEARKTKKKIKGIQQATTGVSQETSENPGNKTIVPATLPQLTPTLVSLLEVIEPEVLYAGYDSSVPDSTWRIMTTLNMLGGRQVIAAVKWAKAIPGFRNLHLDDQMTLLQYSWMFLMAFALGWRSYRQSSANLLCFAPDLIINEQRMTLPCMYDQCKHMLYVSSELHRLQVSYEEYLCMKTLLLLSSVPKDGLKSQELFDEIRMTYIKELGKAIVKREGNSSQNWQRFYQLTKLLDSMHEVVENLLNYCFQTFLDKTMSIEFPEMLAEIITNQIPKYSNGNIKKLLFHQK

O=C1N[C@@H](Cc2cnc[nH]2)C(=O)N2CCC[C@@H]12
inactive: activity change, negative = inhibition [1] 15.2% | activity change, negative = inhibition [2] -19.2% | activity, negative = inhibition [3] 4.85% | Potency [4] > 20.6 µM

O=C(COc1ccc(Cl)cc1)Nc1ccccc1CO
inactive: activity change, negative = inhibition [1] 6.8% | activity change, negative = inhibition [2] 6.35% | activity, negative = inhibition [3] 0.225% | Potency [4] > 20.6 µM

CCn1c(-c2ccco2)n[nH]c1=S
inactive: activity change, negative = inhibition [1] 14% | activity change, negative = inhibition [2] 4.37% | activity, negative = inhibition [3] 4.5% | Potency [4] > 20.6 µM

CCOC(=O)CCNc1n[nH]c(=O)[nH]c1=O
inactive: activity change, negative = inhibition [1] 7.71% | activity change, negative = inhibition [2] 7.29% | activity, negative = inhibition [3] -2.32% | Potency [4] > 20.6 µM

CCOC(=O)C1CCN(c2ncnc3c2cnn3-c2ccc(Cl)cc2)CC1
inactive: activity change, negative = inhibition [1] 0.357% | activity change, negative = inhibition [2] -16.1% | activity, negative = inhibition [3] 4.03% | Potency [4] > 20.6 µM

Cc1ccc(Cn2ncc3c(N4CCOCC4)ncnc32)cc1
inactive: activity change, negative = inhibition [1] -2.95% | activity change, negative = inhibition [2] 19.3% | activity, negative = inhibition [3] 3.94% | Potency [4] > 20.6 µM

CN/C(=C/[N+](=O)[O-])NCCSCc1ccc(CN(C)C)o1
inactive: activity change, negative = inhibition [1] -15.4% | activity change, negative = inhibition [2] -27.6% | activity, negative = inhibition [3] -3.38% | Potency [4] > 20.6 µM

COc1cc(=O)n2c(-c3ccccc3)csc2n1
inactive: activity change, negative = inhibition [1] 6.57% | activity change, negative = inhibition [2] 0.0134% | activity, negative = inhibition [3] 8.66% | Potency [4] > 20.6 µM

Cn1c(SCC(=O)N2CCOCC2)nnc1-c1ccc(Cl)cc1Cl
inactive: activity change, negative = inhibition [1] -13.7% | activity change, negative = inhibition [2] -5.6% | activity, negative = inhibition [3] 5.04% | Potency [4] > 20.6 µM

c1ccc(-c2nnc3n2N=C(c2ccc4c(c2)OCO4)CS3)nc1
inactive: activity change, negative = inhibition [1] 2.99% | activity change, negative = inhibition [2] 19.9% | activity, negative = inhibition [3] -6.24% | Potency [4] > 20.6 µM

CCN(CC)CCCC1(CN)OCCc2ccccc21 (stereo not given)
inactive: activity change, negative = inhibition [1] 19.8% | activity change, negative = inhibition [2] -16.2% | activity, negative = inhibition [3] 8.19% | Potency [4] > 20.6 µM

COCc1cc(=O)[nH]c(Nc2nc3ccccc3o2)n1
inactive: activity change, negative = inhibition [1] 20.9% | activity change, negative = inhibition [2] -12.8% | activity, negative = inhibition [3] 1.07% | Potency [4] > 20.6 µM

Clc1nc(-c2n[nH]nc2Cl)n[nH]1
inactive: activity change, negative = inhibition [1] 14.2% | activity change, negative = inhibition [2] -2.11% | activity, negative = inhibition [3] 5.38% | Potency [4] > 20.6 µM

CCOc1ccc(C2CC(c3ccccc3)Nc3nc(N)nn32)cc1 (stereo not given)
inactive: activity change, negative = inhibition [1] -4.28% | activity change, negative = inhibition [2] 6.92% | activity, negative = inhibition [3] -1.31% | Potency [4] > 20.6 µM

COc1ccc(C2C(C#N)=C(N)SC(N)=C2C#N)cc1OC
inactive: activity change, negative = inhibition [1] 5.54% | activity change, negative = inhibition [2] 29.6% | activity, negative = inhibition [3] 3.8% | Potency [4] > 20.6 µM

NC(=O)c1ccccc1OCCOCCOCCOc1ccccc1C(N)=O
inactive: activity change, negative = inhibition [1] -9.33% | activity change, negative = inhibition [2] -4.35% | activity, negative = inhibition [3] -0.51% | Potency [4] > 20.6 µM

C=C(C)CSC1=C(C#N)C(c2ccsc2)CC(=O)N1 (stereo not given)
inactive: activity change, negative = inhibition [1] -7.58% | activity change, negative = inhibition [2] -0.539% | activity, negative = inhibition [3] -1.45% | Potency [4] > 20.6 µM

COc1cc(C(=O)Nc2ccccn2)cc(OC)c1OC
inactive: activity change, negative = inhibition [1] 1.72% | activity change, negative = inhibition [2] 12% | activity, negative = inhibition [3] 25.9% | Potency [4] > 20.6 µM

CCC1=C(C(=O)OC)C(c2cc(OC)ccc2OC)C(C#N)=C(N)O1 (stereo not given)
inactive: activity change, negative = inhibition [1] -1.51% | activity change, negative = inhibition [2] -14.5% | activity, negative = inhibition [3] 4.21% | Potency [4] > 20.6 µM

Cn1c(=O)c2c(nc(NCc3ccc4c(c3)OCO4)n2Cc2ccccc2Cl)n(C)c1=O
inactive: activity change, negative = inhibition [1] -22.3% | activity change, negative = inhibition [2] -8.43% | activity, negative = inhibition [3] -2.58% | Potency [4] > 20.6 µM

COc1ccc(NC(=O)C2CSC3c4ccccc4C(=O)N23)cc1 (stereo not given)
inactive: activity change, negative = inhibition [1] -4.43% | activity change, negative = inhibition [2] -13% | activity, negative = inhibition [3] 4.23% | Potency [4] > 20.6 µM

CC(NC(=O)Nc1cccnc1)(C(F)(F)F)C(F)(F)F
inactive: activity change, negative = inhibition [1] -12.1% | activity change, negative = inhibition [2] -11.5% | activity, negative = inhibition [3] -3.14% | Potency [4] > 20.6 µM

CNC(=O)c1ncnnc1N(C)C(=O)NCc1ccccc1
inactive: activity change, negative = inhibition [1] -4.45% | activity change, negative = inhibition [2] 4.03% | activity, negative = inhibition [3] 0.797% | Potency [4] > 20.6 µM

c1ccc2c(c1)nc(CN1CCOCC1)n1c3ccccc3nc21
inactive: activity change, negative = inhibition [1] 25.2% | activity change, negative = inhibition [2] 25.2% | activity, negative = inhibition [3] 14.3% | Potency [4] > 20.6 µM

OC(CNCCCN1CCCCC1)COc1ccccc1 (stereo not given)
inactive: activity change, negative = inhibition [1] -10.5% | activity change, negative = inhibition [2] -28.5% | activity, negative = inhibition [3] 9.93% | Potency [4] > 20.6 µM
